Screens as filed in PubChem BioAssay.
cytoskel mod: modifiers of cytoskeleton assembly. HUVEC TNFa F-actin phalloidin imaging, high content. inhibition, % at 2 µM. 91,000 compounds, 0.18% hits;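 active means inhibition above the batch mean plus 3 SD and confirmed as a hit by visual image inspection, cut at about 30% in these data, passing the limit was not always enough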
HUVEC tox TNFa: toxic to HUVEC cells under TNF alpha stimulation; HUVEC TNFalpha-stimulated, Hoechst cell count, imaging; cell count reduction, % at 2 µM; 93,000 compounds, 0.17% hits;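 active means cell count reduction exceeding the screen mean by over 5 SD, scaled to untreated wells per plate, cut at about 78% in these data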;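 further: cells counted after 24 h of TNF alpha exposure following the 1 h pretreatment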
E-sel TNF inh: TNF alpha driven E-selectin expression inhibition. inhibition, % at 2 µM. AID 1246. 120,000 compounds, 0.71% hits. HUVEC TNFa-induced E-selectin immunofluorescence, high content;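 active means inhibition above the batch mean plus 3 SD, and confirmed as a hit on visual image review, cut at about 43% in these data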
VCAM1 TNFa inh: reduces TNF alpha induced VCAM1 expression in HUVEC. HUVEC TNFa-induced VCAM-1 immunofluorescence, high-content imaging. inhibition, % at 2 µM. 95,000 compounds, 0.48% hits;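 active means inhibition above the batch mean plus 3 SD, with images confirmed as a hit by eye, cut at about 37% in these data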
Of the large screens only hits and unclear results are named; the others gave an inactive call. A selection: hits, their analogues and other compounds. The true share with any hit is near 1.2%.

COC(=O)c1sccc1NC(=O)c1ccc(Br)s1	VCAM1 TNFa inh 53
COc1ccccc1N1CCN(C(c2ccc(N(C)C)cc2)c2nnnn2CCc2ccccc2)CC1 (stereo unspecified)	none
COc1ccc(C)cc1S(=O)(=O)Nc1cccc(Cl)c1	none
CC(C)(C)NS(=O)(=O)c1ccc(Oc2ncc(C(F)(F)F)cc2Cl)cc1	cytoskel mod 61
COc1ccc(S(=O)(=O)Nc2ccc(C)cc2)cc1N(C)S(=O)(=O)c1ccc(Cl)cc1	E-sel TNF inh 100
Cc1cc([N+](=O)[O-])nn1CCCC(=O)Nc1sc2c(c1C(N)=O)CCCC2	none (no result: cytoskel mod, HUVEC tox TNFa, VCAM1 TNFa inh)
O=C(OCn1ncc(Br)c(Br)c1=O)c1c(F)cccc1F	VCAM1 TNFa inh 74
O=C(NCC1CCCO1)c1cccc(N2C(=O)C3C4C=CC(C4)C3C2=O)c1 (stereo unspecified)	none (no result: HUVEC tox TNFa)
Cc1cc(C)c2nc(SCC(=O)N3CC(=O)Nc4ccccc43)c(C#N)cc2c1	HUVEC tox TNFa 89, VCAM1 TNFa inh 100
CCc1nc2oc3ccccc3c(=O)c2c(=O)n1CCOC	HUVEC tox TNFa 97, VCAM1 TNFa inh 87 (no result: E-sel TNF inh)
CC1=C(C(=O)OCCOC(C)C)C(c2cccnc2)C2=C(CCCC2=O)N1 (stereo unspecified)	cytoskel mod 79 (no result: E-sel TNF inh)
Cc1ccc(-n2ncc3c(N4CCN(c5ccccc5)CC4)ncnc32)c(C)c1	VCAM1 TNFa inh 96 (no result: HUVEC tox TNFa)
COc1ccccc1-n1cnnc1SCC(=O)Nc1cccc(S(=O)(=O)N2CCCCC2)c1	none (no result: cytoskel mod, HUVEC tox TNFa, VCAM1 TNFa inh)
Cc1nc(SCC(N)=O)c([N+](=O)[O-])[nH]1	E-sel TNF inh 63 (no result: cytoskel mod, HUVEC tox TNFa, VCAM1 TNFa inh)
COc1ccc(-n2c(C)cc(C(=O)COc3ccc(C)nc3[N+](=O)[O-])c2C)cc1	E-sel TNF inh 62 (no result: cytoskel mod, HUVEC tox TNFa, VCAM1 TNFa inh)
COc1ccc2nc(SCC(=O)N3CC(=O)Nc4ccccc43)c(C#N)cc2c1	none
CCOC(=O)C1CCCN(C(=O)COC(=O)c2cc(=O)c3ccccc3o2)C1 (stereo unspecified)	E-sel TNF inh 64
Nc1c(C(=O)NC2CCCC2)c2nc3ccccc3nc2n1N	cytoskel mod 47 (no result: E-sel TNF inh)
COc1ccc(NC(=O)c2cc(-c3ccc(OC)c(OC)c3)on2)cc1OC	E-sel TNF inh 80
Cc1ccc(S(=O)(=O)Nc2cc(C(=O)NCCN3CCCC3)ccc2N2CCCCC2)cc1	HUVEC tox TNFa 88, VCAM1 TNFa inh 74 (no result: E-sel TNF inh)
O=C(Nc1cccn2ncnc12)c1ccccc1	none
CC(C)Cn1cnc2c1c(=O)n(CC(=O)Nc1ccc3c(c1)OCO3)c(=O)n2Cc1ccccc1	E-sel TNF inh 71
CCOC(=O)N1CCc2c(sc3c2c(=O)n(Cc2ccccc2)c(=O)n3Cc2ccccc2F)C1	none (no result: cytoskel mod, HUVEC tox TNFa, VCAM1 TNFa inh)
Cc1cc(NC(=O)CCN2C(=O)/C(=C/c3ccccc3Cl)SC2=S)no1	none (no result: cytoskel mod, HUVEC tox TNFa, VCAM1 TNFa inh)
O=[N+]([O-])c1ccc(N2CCN(S(=O)(=O)Cc3ccccc3)CC2)cc1N1CCOCC1	none
COc1ccc(S(=O)(=O)N2CCN(C(=O)c3ccco3)CC2)cc1OC	none
OC(c1ccc2c(c1)OCO2)c1nccc2ccccc12 (stereo unspecified)	E-sel TNF inh 72
COc1ccc(-c2csc3ncnc(Oc4cccc5ccc(C)nc45)c23)cc1	E-sel TNF inh 89 (no result: cytoskel mod, HUVEC tox TNFa, VCAM1 TNFa inh)
C#CCOCCOCCOCCNc1nc(N2CCOCC2)nc(N2CCN(C(=O)[C@H]([C@@H](C)CC)n3cc(CCCN=C(N)N)nn3)CC2)n1	none (no result: cytoskel mod, HUVEC tox TNFa, VCAM1 TNFa inh)
Clc1ccc(Nc2ccc(-n3ccnc3)nn2)cc1Cl	E-sel TNF inh 65
Cc1cc(NC(=O)C(=O)NCCN2CCN(C(=O)c3cccs3)CC2)ccc1Br	cytoskel mod 34
Cc1cc(NC(=O)Cn2c(=O)c3c(ncn3CC(C)C)n(Cc3ccccc3)c2=O)no1	none (no result: cytoskel mod, HUVEC tox TNFa, VCAM1 TNFa inh)
CCN(CC)c1ccc(-c2nn3c(-c4n[nH]c5c4CCC5)nnc3s2)cc1	VCAM1 TNFa inh 48
Cc1ccc(-n2c(C)cc(C=C(C#N)C#N)c2C)cc1	E-sel TNF inh 52
O=C(CN(c1ccccc1)S(=O)(=O)c1ccccc1)NCCSc1nc2ccccc2s1	none
CN(Cc1ccccc1)C(=O)C1CCN(S(C)(=O)=O)CC1	none (no result: cytoskel mod, HUVEC tox TNFa, VCAM1 TNFa inh)
C=CCn1c(=O)/c(=C2/SC(C)=C(C)N2CC)s/c1=C1/C(=O)N(C)C(=S)N1c1ccccc1	none
O=C(Nc1cccn2ncnc12)c1ccc(Cl)cc1	E-sel TNF inh 43
COC(=O)c1ccccc1NS(=O)(=O)c1ccc2c3c(cccc13)C(=O)N2	E-sel TNF inh 74
O=C(c1sccc1-n1cccc1)N1CCCC1	none (no result: cytoskel mod, E-sel TNF inh)
CCN1C(=O)CC(C(=O)NC)SC1=Nc1cc(Cl)c(O)c(Cl)c1 (stereo unspecified)	none
O=C(COc1ccc(-c2nnco2)cc1)NCc1ccccc1Cl	E-sel TNF inh 77 (no result: cytoskel mod, HUVEC tox TNFa, VCAM1 TNFa inh)
Nc1nnc2c(n1)CCCC2	none
CCOC(=O)/C(=C/c1ccc(N2CCC(c3ccccc3)=N2)cc1)C(C)=O	none (no result: cytoskel mod, HUVEC tox TNFa, VCAM1 TNFa inh)
COc1ccc(-c2cc(C(F)(F)F)n3nc(C(=O)Nc4cc(C)on4)cc3n2)cc1OC	VCAM1 TNFa inh 95
O=C(O)c1ccccc1NS(=O)(=O)c1ccc2c3c(cccc13)C(=O)N2	none (no result: cytoskel mod, HUVEC tox TNFa, VCAM1 TNFa inh)
O=C(CCCCCN1C(=O)c2ccccc2C1=O)Nc1nccs1	VCAM1 TNFa inh 50
O=C(CCN1C(=O)/C(=C\c2ccccc2Cl)SC1=S)N1CCN(c2ccccc2)CC1	E-sel TNF inh 58
COc1ccc(-c2cc3ccc(OCc4nn[nH]n4)cc3oc2=O)cc1OC	VCAM1 TNFa inh 51
O=C(Cn1cc(C(F)(F)F)ccc1=O)N/N=C/c1ccc(Cl)c(Cl)c1	none (no result: cytoskel mod, HUVEC tox TNFa, VCAM1 TNFa inh)
CCOC(=O)Cc1nnc(NC(=O)CSc2ccc(Cl)cc2)s1	E-sel TNF inh 67
C=CCc1ccccc1OCC(O)CNC (stereo unspecified)	cytoskel mod 67, HUVEC tox TNFa 94, VCAM1 TNFa inh 56
Cc1ccc(CNC(=O)CCc2nc3ccccc3c(=O)[nH]2)cc1	E-sel TNF inh 62 (no result: cytoskel mod, HUVEC tox TNFa, VCAM1 TNFa inh)
CN1CCCN(S(=O)(=O)c2ccc(Cl)c(Cl)c2)CC1	E-sel TNF inh 100 (no result: cytoskel mod, HUVEC tox TNFa, VCAM1 TNFa inh)
O=C1CC(c2ccc(Cl)cc2)n2nc(NS(=O)(=O)c3ccc(F)cc3)nc2N1 (stereo unspecified)	none
CN1CCCN(S(=O)(=O)c2cccc(Cl)c2Cl)CC1	E-sel TNF inh 94 (no result: cytoskel mod, HUVEC tox TNFa, VCAM1 TNFa inh)
O=S(=O)(c1cccc(Cl)c1Cl)N1CCCCC1	none
O=c1cc(CO)oc(C(Nc2ccccn2)c2ccccc2F)c1O (stereo unspecified)	E-sel TNF inh 68
COc1ccccc1C(=O)NC(CCSC)C(=O)NCC(c1ccco1)N(C)C (stereo unspecified)	none (no result: E-sel TNF inh)
COCCn1c(SCC(=O)N2CCCCC2)nc2ccccc2c1=O	E-sel TNF inh 96
O=C(N/N=C/c1cn(-c2cccs2)nc1-c1ccccc1)c1ccc(O)cc1	none (no result: cytoskel mod, HUVEC tox TNFa, VCAM1 TNFa inh)
CCCC(=O)Nc1ccc(C(=O)n2nnc3ccccc32)cc1	none
Cc1cc(-n2nnc3ccccc32)nc2ccccc12	none
O=C(Cn1nnc(-c2ccc(Cl)cc2)n1)NC1CCN(Cc2ccccc2)CC1	E-sel TNF inh 100
COc1ccccc1NC(=O)COc1ccc(C(=O)OCC(=O)N2CCCC2=O)cc1OC	none (no result: cytoskel mod)
NC(=O)c1c(NC(=O)Cc2cccs2)sc2c1CCC2	VCAM1 TNFa inh 92
O=C(O)CCCCCCNS(=O)(=O)c1ccccc1	none
CCOC(=O)N1CCN(c2cc(=O)n(-c3ccc(C)cc3)c(=O)[nH]2)CC1	none (no result: cytoskel mod, HUVEC tox TNFa, VCAM1 TNFa inh)
O=C(Oc1ccccc1)c1cc2ccccc2o1	none
CNC(=O)CN(c1ccc(OC)cc1)S(=O)(=O)c1ccc(F)cc1	VCAM1 TNFa inh 93
Nc1ccn([C@H]2CC[C@@H](CO)O2)c(=O)n1	none (no result: cytoskel mod, HUVEC tox TNFa, VCAM1 TNFa inh)
